This note sets out measurements from PubChem BioAssay.

Structures are written as SMILES. “And” between values parts separate entries of the source, which are not always exact repeats. Equal entries are not always repeated. Results filed as inconclusive are left out. The source holds several records for some structures; these can differ, active in one and inactive in another. The source made the active and inactive calls.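 The calls were made as follows, unless noted: active = normalized viability below 100% at a tested concentration; inactive = the rest.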

The test system of assay [1] is Aerobactin synthetase IucA (Klebsiella pneumoniae). As to the kind of experiment: IucA aerobactin synthetase inhibitors, biochemical, Tocris library, absorbance (AID 1345561; call rule not given here;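 also: 100% = enzyme without compound and 0% = no enzyme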). The conditions noted are these: purified IucA enzyme assay, absorbance (OD) read-out; stronger effect = lower value;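 tested at 8 µM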.
Assay [2] is described as follows: growth inhibition of DIPG glioma cells, dose response, cell-based, SU-DIPG-XVII, MIPE5.0, CellTiter-Glo, qHTS (AID 1347060; cut-off not given, nearly all actives have AC50 up to about 26 µM). Particulars: SU-DIPG-XVII viability, CellTiter-Glo ATP luminescence.
Assay [3] is described as follows: growth inhibition of DIPG glioma cells, dose response, cell-based, SU-DIPG-XIII, MIPE4.0, CellTiter-Glo, qHTS (AID 1347061; cut-off not given, nearly all actives have AC50 up to about 37 µM;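 also: cells exposed to compound for 48 hours before readout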). The conditions noted are these: SU-DIPG-XIII viability, CellTiter-Glo ATP luminescence.
A short description of assay [4]: growth inhibition of DIPG glioma cells, dose response, cell-based, JHH-DIPG-1, MIPE4.0, CellTiter-Glo, qHTS (AID 1347062; cut-off not given, nearly all actives have AC50 up to about 27 µM;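 as to AC50: cells exposed to compound for two days before readout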). The conditions noted are these: JHH-DIPG-1 viability, CellTiter-Glo ATP luminescence. (In general: Cellular ATP, detected with luciferase, serves as a proxy for viable cell number.)
Assay [5] is described as follows: growth inhibition of DIPG glioma cells, dose response, cell-based, SU-DIPG-IV, MIPE4.0, CellTiter-Glo, qHTS (AID 1347063; cut-off not given, nearly all actives have AC50 up to about 30 µM;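 also: compound exposure lasted 48 hours before the viability readout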). Particulars: SU-DIPG-IV viability, CellTiter-Glo ATP luminescence.
Assay [6] is described as follows: growth inhibition of DIPG glioma cells, dose response, cell-based, SU-DIPG-XIII, MIPE5.0, CellTiter-Glo, qHTS (AID 1347064; cut-off not given, nearly all actives have AC50 up to about 23 µM). The conditions noted are these: SU-DIPG-XIII viability, CellTiter-Glo ATP luminescence.
Assay [7] is described as follows: JHH-DIPG-1 glioma cell viability, MIPE5.0 library, CellTiter-Glo luminescence, qHTS (AID 1347067; cut-off not given, nearly all actives have AC50 up to about 26 µM;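 also: cells exposed to compound for 48 hours before readout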). The conditions noted are these: JHH-DIPG-1 glioma viability, CellTiter-Glo ATP luminescence.
The nature of assay [8]: SU-DIPG-XXV glioma cell viability, MIPE5.0 library, qHTS (AID 1347068; cut-off not given, nearly all actives have IC50 up to about 30 µM). Background: qHTS replaces the single test concentration by a dilution series.
Assay [9] in a line: sensitizers of A549 cells to miR-34 induction, primary screen, imaging, A549 dox-inducible miR-34, nuclei and caspase counts (AID 1347080;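 active = compounds whose cell count with miR-34 switched on is under 0.7 times the count with it off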). The conditions noted are these: A549 miR-34 inducible, Hoechst nuclei count, 48 h.
Assay [10] can be described thus: survival rescue of mitochondrial mutant cells in low glucose, primary screen, MELAS cybrids, Rieske KO mouse fibroblasts, CellTiter-Glo (AID 1508586;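 active = mean z-score across replicates of 1.96 or higher in either the MELAS or the Rieske mutant cell line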;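 also: z relative to plate mean and SD of compound and empty wells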).
Assay [11] is described as follows: viability rescue of complex I mutant cybrids, primary screen, cell-based, galactose medium, ATP luminescence (AID 1645843;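 active = z-score of at least 1.8 in each of two replicates, scored against plate mean and spread of sample wells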;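 also: positive z means more ATP and so rescue of galactose-driven cybrid death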). The conditions noted are these: complex I mutant cybrid cells, 72 h, stronger effect = higher value.
A short description of assay [12]: liver-stage malaria parasite growth inhibition, primary screen, cell-based, HepG2, luciferase luminescence, HepG2 viability (AID 624349; in the data active = parasite load remaining mostly below about 12%, no sharp cut-off; inactive = mostly above about 10%;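 also: 100% = mean of DMSO negative control wells on the same plate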). The conditions noted are these: P. berghei liver stage in HepG2, luciferase luminescence, concentration not given here; parasite load remaining: stronger effect = lower value; viability: measured here: HepG2 viability without parasites.
Assay [13] can be described thus: SU-DIPG-VI glioma cell viability, MIPE4.0 library, CellTiter-Glo luminescence, qHTS (AID 1347066; cut-off not given, nearly all actives have AC50 up to about 30 µM;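 also: cells exposed to compound for 48 hours before readout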). Particulars: CellTiter-Glo ATP luminescence.
Assay [14] is described as follows: modifiers of HSF1 nuclear foci, imaging, Selleck Cancer Library (AID 1347162; in the data active = plate-normalised HSF1 focus index below about 0.46). Particulars: human cells, at 10 µM; SSMD: measured here: HSF1 foci SSMD mean; cell count: measured here: cell number; plate-normalised HSF1 focus index: stronger effect = lower value.
A short description of assay [15]: ovarian cancer cell viability with rucaparib, profiling panel, oncology-focused library, rucaparib conditional (AID 1508598). The conditions noted are these: patient-derived ovarian cancer cells, CellTiter-Glo viability, 144 h, stronger effect = lower value.
Assay [16] can be described thus: viability loss in pontine glioma line – cell-based, SU-DIPG-XXV, MIPE5.0, CellTiter-Glo, qHTS, dose response (AID 1347065; cut-off not given, nearly all actives have AC50 up to about 26 µM;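 also: cells exposed to compound for 48 hours before ATP readout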). The conditions noted are these: CellTiter-Glo ATP luminescence.
The mark [17] stands for this setting: stronger effect = lower value, cell number ratio, induced over uninduced.
The mark [18] stands for this setting: MELAS cybrid survival, CellTiter-Glo 48 h, stronger effect = higher value.
The mark [19] stands for this setting: Rieske KO mouse fibroblast survival, CellTiter-Glo 72 h.

`O=C1NC(=O)C(c2ccccc2[N+](=O)[O-])=C1Nc1ccc(O)c(Cl)c1`: in assay [1], the remaining activity (as a rule, the signal under treatment as a percentage of the control signal) is 112% (inactive). Also, the call in [2], in [3], in assay [4], in [5], in assay [6] and in [7] was inactive. Also, the outcome in assay [8] was inactive. The fold change in assay [9] (setting [17]) was 1 (inactive) and 1.09 (inactive) and 0.982 (inactive). The z-score was -0.406 (inactive) in [10] (setting [18]); 0.723 in assay [10] (setting [19]); 1.65 (inactive) and 0.35 (inactive) in assay [11].

Consider `CS(=O)c1ccc(-c2nc(-c3ccc(F)cc3)c(-c3ccncc3)[nH]2)cc1` (stereo not given), for which, in [12], the parasite load remaining was 28.5% (inactive). Moreover, the viability (usually a read-out of living cells in per cent, often relative to untreated cells) in [12] is 76.8%; in [15] (at 0.000305 µM, OCI-C5x cells, with rucaparib 10 µM, 100% = cells with rucaparib alone), 128% (inactive); in [15] (at 0.000305 µM, OCI-C5x cells, without rucaparib) it was 139% (inactive); in assay [15] (at 0.000305 µM, OCI-P5x cells, with rucaparib 20 µM, 100% = cells with rucaparib alone), 109% (inactive); in [15] (at 0.000305 µM, OCI-P5x cells, without rucaparib), 111% (inactive); in assay [15] (at 0.00122 µM, OCI-C5x cells, with rucaparib 10 µM, 100% = cells with rucaparib alone), 123% (inactive). Further, the viability in assay [15] (at 0.00122 µM, OCI-C5x cells, without rucaparib) was 135% (inactive); in assay [15] (at 0.00122 µM, OCI-P5x cells, with rucaparib 20 µM, 100% = cells with rucaparib alone), 103% (inactive); in assay [15] (at 0.00122 µM, OCI-P5x cells, without rucaparib) it was 107% (inactive); in [15] (at 0.00488 µM, OCI-C5x cells, with rucaparib 10 µM, 100% = cells with rucaparib alone) it was 134% (inactive); in assay [15] (at 0.00488 µM, OCI-C5x cells, without rucaparib), 139% (inactive); in assay [15] (at 0.00488 µM, OCI-P5x cells, with rucaparib 20 µM, 100% = cells with rucaparib alone) it was 108% (inactive). The viability in [15] (at 0.00488 µM, OCI-P5x cells, without rucaparib) was 111% (inactive); in assay [15] (at 0.0195 µM, OCI-C5x cells, with rucaparib 10 µM, 100% = cells with rucaparib alone) it was 128% (inactive); in assay [15] (at 0.0195 µM, OCI-C5x cells, without rucaparib), 145% (inactive); in [15] (at 0.0195 µM, OCI-P5x cells, with rucaparib 20 µM, 100% = cells with rucaparib alone), 108% (inactive); in assay [15] (at 0.0195 µM, OCI-P5x cells, without rucaparib), 108% (inactive); in [15] (at 0.0781 µM, OCI-C5x cells, with rucaparib 10 µM, 100% = cells with rucaparib alone), 127% (inactive). Further, the viability in assay [15] (at 0.0781 µM, OCI-C5x cells, without rucaparib) was 164% (inactive); in assay [15] (at 0.0781 µM, OCI-P5x cells, with rucaparib 20 µM, 100% = cells with rucaparib alone), 108% (inactive); in assay [15] (at 0.0781 µM, OCI-P5x cells, without rucaparib) it was 112% (inactive); in assay [15] (at 0.313 µM, OCI-C5x cells, with rucaparib 10 µM, 100% = cells with rucaparib alone) it was 129% (inactive); in [15] (at 0.313 µM, OCI-C5x cells, without rucaparib) it was 159% (inactive); in assay [15] (at 0.313 µM, OCI-P5x cells, with rucaparib 20 µM, 100% = cells with rucaparib alone), 119% (inactive). The viability is 111% (inactive) in assay [15] (at 0.313 µM, OCI-P5x cells, without rucaparib); 116% (inactive) in [15] (at 1.25 µM, OCI-C5x cells, with rucaparib 10 µM, 100% = cells with rucaparib alone); 166% (inactive) in assay [15] (at 1.25 µM, OCI-C5x cells, without rucaparib); 130% (inactive) in assay [15] (at 1.25 µM, OCI-P5x cells, with rucaparib 20 µM, 100% = cells with rucaparib alone); 108% (inactive) in [15] (at 1.25 µM, OCI-P5x cells, without rucaparib); 132% (inactive) in [15] (at 5 µM, OCI-C5x cells, with rucaparib 10 µM, 100% = cells with rucaparib alone). The viability in assay [15] (at 5 µM, OCI-C5x cells, without rucaparib) was 161% (inactive); in assay [15] (at 5 µM, OCI-P5x cells, with rucaparib 20 µM, 100% = cells with rucaparib alone), 119% (inactive); in [15] (at 5 µM, OCI-P5x cells, without rucaparib), 113% (inactive). In addition, the remaining activity in assay [1] was 113% (inactive) and 119% (inactive). For the same molecule, the molecule was called inactive in assay [2], in assay [6] and in assay [13]. Further, the AC50 (in general, the concentration giving half of the maximal activity seen) was 15.2 µM (active) in [4] and 48.1 µM (active) in assay [5]. The molecule further displayed an SSMD in assay [14] of 2.53. Also, the cell count in assay [14] was found to be 7460. In assay [14], the plate-normalised HSF1 focus index was 1.16 (inactive). The z-score in [10] (setting [18]) is -0.617 (inactive); in assay [10] (setting [19]) it was 0.991; in assay [11], 1.98 (inactive) and 3.42 (active).

For `Nc1nccc(-c2ccc3noc(-c4ccc(Cl)cc4)c3c2)n1`, the parasite load remaining in [12] was 22.2% (inactive). In addition, the viability in [12] is 88.2%. Further, the remaining activity in assay [1] is 127% (inactive). Further, the molecule was called inactive in assay [4] and in [13]. For the same molecule, the concentration at half-maximal activity (AC50) in assay [16] was 20.9 µM (active). The fold change was 0.777 (inactive) in assay [9] (setting [17]) and 2.19 in assay [9] (measured here: relative caspase fold change +Dox/-Dox). The cell count in [9] (measured here: total cells with miR-34 induction, stronger effect = lower value) was 3770; in [9] (measured here: total cells without miR-34 induction), 4860; in assay [14], 7060. In assay [14], the SSMD amounted to 3.12. Also, in assay [14], the plate-normalised HSF1 focus index was 1.19 (inactive). Besides, the z-score in assay [11] was -0.05 (inactive).

For `N#CC(=C(/N)Sc1ccccc1N)/C(C#N)=C(\N)Sc1ccccc1N`, in assay [1], the remaining activity was 92.9% (inactive). The AC50 in [5] is 8.33 µM (active). Besides, in [11], the z-score was -0.875 (inactive).
